SW480 rereplic = A quantitative high throughput screen for small molecules that induce DNA re-replication in SW480 colon adenocarcinoma cells | SW480 DNA re-replication, Hoechst DNA content imaging, 48 h | Potency, µM (highest dose often 46.1 µM), for the others: at the highest dose re-replication activation, hits mostly activators | AID 624297, 2012 | 340,000 compounds, 1.8% hits; note: potency is the fitted concentration of half-maximal effect; % of control where 0% means no effect; nearly all actives have a fitted effect of over 55% in size
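Readout is total intensity of Hoechst-stained nuclei, excited at 405 nm and collected at 500-530 nm. Compound treatment lasted 48 hr at 37 C in 5% CO2 before staining.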
Chronic BCR inh = qHTS Assay to Find Inhibitors of Chronic Active B-Cell Receptor Signaling; AID 493014, 2011; ABC-DLBCL IkBa-CBG/CBR reporter, luminescence ratio, 4 h; Potency, µM (top dose mostly 46.1 µM), for the others: top-dose activity change, negative = inhibition, actives largely listed as inhibitors; 340,000 compounds, 0.05% hits; active = well fitted inhibition curve with a large enough effect in the signal ratio, with a control signal flat, not every such curve was filed as active; inconclusive = small, poorly fitted or top-dose-only effect, or effect the other way, or a change in a side signal; the % refers to the signal ratio;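 note: potency is the fitted concentration of half-maximal effect; plate controls were basal doxycycline-induced cells for no effect and cells given 10 µM MG132 for full effect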
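TMD8 ABC-DLBCL cells carrying doxycycline-inducible green luciferase fused to IkappaBalpha plus unfused red luciferase were exposed to compounds (up to 46 uM) for 4 hrs at 37C. Activity came from the overlap-corrected green/red luminescence ratio.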
TDP1 cell noCPT = qHTS for Inhibitors of human tyrosyl-DNA phosphodiesterase 1 (TDP1): qHTS in cells in absence of CPT. 420,000 compounds, 15% hits. DT40 Tdp1-/- hTDP1 cells, no CPT, ATP luminescence, 48 h. AID 686978, 2013. Potency, µM (top dose mostly 46.2 µM), without a hit: top-dose activity change, negative = growth inhibition, most hits filed as inhibitors; note: potency is the fitted concentration of half-maximal effect; % is set by controls: 0 for no effect and ±100 for the full control effect; nearly all actives have a fitted effect of over 55% in size
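A cellular qHTS used chicken DT40 cells lacking endogenous Tdp1 but carrying stably transfected human TDP1. Compounds were applied without camptothecin, and cell growth kinetics were judged by ATP-dependent luminescence after ≥48 hr.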
TDP1 cell CPT = qHTS for Inhibitors of human tyrosyl-DNA phosphodiesterase 1 (TDP1): qHTS in cells in presence of CPT. AID 686979, 2013. chicken DT40 Tdp1-/-;hTDP1 cells + 20 nM CPT, ATP luminescence, 48 h. Potency, µM (titrated, usually from 46.2 µM), without a hit: top-dose activity change, negative = growth inhibition, actives largely listed as inhibitors. 420,000 compounds, 12% hits; note: potency is the fitted concentration of half-maximal effect; % is set by controls: 0 for no effect and ±100 for the full control effect; nearly all actives have a fitted effect of over 55% in size
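Chicken DT40 Tdp1-/- cells complemented with human TDP1, 400 cells/well, exposed to compounds plus 20 nM camptothecin for at least 48 h at 37 C; viability read as ATP content by CellTiter-Glo luminescence.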
IL-1B inflam inh = qHTS for Inhibitors of Inflammasome Signaling: IL-1-beta AlphaLISA Primary Screen; 360,000 compounds, 4.7% hits; activity change, % at 57.5 µM; AID 743279, 2014; THP-1 LPS/ATP IL-1B secretion, AlphaLISA, 16 h; hits give low values; in the data active = activity change below about -50%; inconclusive = mostly about -30% to -49%; note: % is set by controls: 0 for no effect and ±100 for the full control effect
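THP-1 cells pretreated 1 hr with compounds (up to 57.5 uM final), then stimulated with LPS (250 ng/mL final) plus ATP (1.25 mM final); secreted IL-1B measured by AlphaLISA after 16 hr, decreased signal indicating inhibition.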
MCF10A rereplic = A quantitative high throughput screen for small molecules that induce DNA re-replication in MCF 10a normal breast cells; MCF 10A DNA re-replication, Hoechst nuclear intensity, 48 h; Potency, µM (doses to about 46.1 µM), for inactives: at the highest dose activity, positive = re-replication, usual class: activators; 350,000 compounds, 2.9% hits; note: potency is the fitted concentration of half-maximal effect; % of control where 0% means no effect; nearly all actives have a fitted effect of over 50% in size
* hit, by the source's call; i = inactive; ? = inconclusive; / = not tested or not shown. Hits are enriched below; roughly 19% of the tested compounds scored in any of these assays. Unless noted, calls come from the whole dose curve; as a rule, active = well fitted curve in the direction sought with a large enough effect; inconclusive = small, poorly fitted or top-dose-only effect, or another doubt; inactive = no such curve, though single readings can be large; an effect the other way counts as inactive or inconclusive.

SMILES	SW480 rereplic	Chronic BCR inh	TDP1 cell noCPT	TDP1 cell CPT	IL-1B inflam inh	MCF10A rereplic
CC1=CN2C(=N)/C(=C/c3ccc(Sc4ccc(C)cc4)o3)C(=O)N=C2S1	?	3%	?	?	-58*	?
CCN1C(=O)[C@H]2[C@@H](c3ccc(-c4ccccc4)cc3)N3CCC[C@@]3(C(=O)OC)[C@H]2C1=O	-18%	7%	18µM*	?	-15	?
Cc1c(C(=O)N(Cc2cccc(Br)c2)C2CCS(=O)(=O)C2)oc2ccccc12 (configuration not stated)	-8%	?	21µM*	?	-14	17%
COc1cccc(CNC(=O)[C@@H]2CCCN2C(=O)[C@H]2CCCCN2C(=O)c2ccc(Cl)cc2)c1	/	/	?	?	-11	/
C=CCC[C@H](CCCCC)OC(=O)/C=C/[C@@H](O)[C@H](O)C[C@H](O)CC=C	/	/	?	?	-13	/
BrC(=C\c1ccccc1)/C=N/n1cnnc1	23%	?	0.58µM*	0.29µM*	-13	16µM*
CCNCCC(=O)N1c2ccccc2Sc2ccc(C(F)(F)F)cc21	-22%	-1%	-56%	?	?	-4%
CCCCCCCCNC(=O)c1cccnc1SCC(=O)Nc1ccc(OC)cc1OC	-3%	-2%	21µM*	-26%	15	?
CCOc1cc(NC(=O)c2ccccn2)c(OCC)cc1NC(=O)CC(C)C	15%	-1%	8.2µM*	13µM*	-5	37%
CCOc1ccccc1NC(=O)c1nnn(CC(=O)Nc2ccc3c(c2)OCO3)c1N	-21%	3%	11%	0%	-8	6%
COc1ccccc1N1CCN(C(CNC(=O)C(=O)NCCN(C)C)c2cccnc2)CC1 (configuration not stated)	/	/	-19%	-11%	/	/
COC(=O)[C@H](Cc1ccccc1)NC(=O)N1CCN(Cc2ccccc2)CC1	-1%	-15%	26µM*	?	-13	-3%
CCCCc1cc(=O)oc2cc(OCC(=O)Nc3ccccn3)ccc12	-32%	-5%	?	4%	13	-5%
CN(C)c1ccc(-c2nccc(NCc3ccccc3)n2)cc1	/	/	16µM*	?	/	/
O=C(Nc1cccc(C(=O)N2CCN(c3ccccc3)CC2)c1)c1ccco1	0%	-6%	-24%	-23%	i	-4%
COc1cc(C(=O)Nc2ccc(NC(=O)c3ccccc3Cl)nc2)cc(OC)c1OC	1%	4%	?	?	-15	2%
Cc1ccc(CNC(=O)C2CCN(S(=O)(=O)c3c(C)noc3/C=C/N(C)C)CC2)cc1	-10%	9%	14%	1%	0	?
Cc1cc(Nc2cccc([N+](=O)[O-])c2)c2ccccc2n1	-27%	15%	?	?	0	?
O=C(NCCCC1CCCC1)C1CCC(=O)N(Cc2ccc(Cl)cc2)C1 (configuration not stated)	1%	?	?	?	-69*	10%
Cc1ccc(N/N=C(\C#N)C(=O)c2ccsc2)cc1	3%	?	?	?	28	15%
O=C(C=Cc1ccccn1)c1ccccc1O	?	/	3.7µM*	2.9µM*	-94*	?
CCOc1ccccc1NC(=O)CCc1nnc2ccc(N3CCC4(CC3)OCCO4)nn12	1%	5%	?	3%	-22	?
CC(=O)O[C@H]1[C@H](C)OC=C[C@@H]1OC(C)=O	-5%	-2%	16µM*	?	1	5%
Clc1ccc(C2Nc3ccccc3-n3cccc32)cc1 (configuration not stated)	?	12%	?	?	21	16µM*
CCOC(=O)c1c(C)oc2ncnc(N3CCN(c4ccccc4OC)CC3)c12	/	/	16µM*	?	/	/
SMILES	SW480 rereplic	Chronic BCR inh	TDP1 cell noCPT	TDP1 cell CPT	IL-1B inflam inh	MCF10A rereplic
COc1ccc(OC)c(C2CC(c3c(-c4ccccc4)c4cc(Cl)ccc4[nH]c3=O)=NN2S(C)(=O)=O)c1 (configuration not stated)	?	?	?	?	-2	7.3µM*
CCc1nc2ccc(C(=O)Nc3cc(-c4ccccc4)ccc3OC)cn2c1N(C=O)CCC(C)C	/	/	15µM*	16µM*	-60*	/
CC(=O)Cn1cnc2c(cnn2-c2ccc(C)c(C)c2)c1=O	3%	9%	?	?	39	0%
CCOC(=O)c1cc(-c2ccc(C)cc2)n(CC(=O)Nc2cccc(C(C)=O)c2)c1C	/	/	?	-21%	/	/
Cc1c(CCO)sc[n+]1CC(=O)c1ccccc1	/	/	?	0.56µM*	/	/
Nc1c(-c2ccc(Cl)cc2)cnc2c(-c3ccc(F)cc3)cnn12	1%	0%	-24%	-25%	-3	?
Cc1ccc(C(=O)CCNc2ccccc2)o1	?	/	8.2µM*	?	-2	7.1µM*
CCc1c(C)c2ccc(OCC(=O)OC)cc2oc1=O	-1%	?	-7%	?	-5	3%
COc1cc(NC(=O)c2sc3ncn(CC(=O)N4CCCCC4)c(=O)c3c2C)cc(OC)c1OC	2%	2%	-17%	-26%	1	-2%
COC(=O)[C@]1(C)N[C@H](c2ccc(SC3CCCCC3)c(OC)c2)[C@@H]2C(=O)N(C)C(=O)[C@@H]21	-77%	-4%	12µM*	?	2	5%
CCn1c(-c2ccccc2F)nc2cc(NC(C)=O)cc(C(=O)N(C)Cc3c(C)nc4ccccn34)c21	/	/	?	9%	/	/
NS(=O)(=O)c1ccc(N2CCN(C(=O)C3COc4ccccc4O3)CC2)nc1 (configuration not stated)	-15%	0%	?	?	15	1%
Nc1nc(NCCOCCO)nc(NC2CCCCC2)c1[N+](=O)[O-]	?	1%	-4%	-21%	56	13%
Cc1cccc(NC(=O)c2cc(S(=O)(=O)N3CCOCC3)cn2C)c1C	-5%	10%	6%	5%	29	10%
O=c1[nH][nH]c2c1[C@H](c1ccccc1)O[C@H](C1CCCCC1)C2	/	/	-29%	-28%	-16	/
CCN(CC)CCNc1c(C)cc(CO)c(Cl)c1C	/	/	-8%	11%	-4	/
